Source: PubChem (National Center for Advancing Translational Sciences (NCATS))
RXFP1 antagonist: RXFP1 (human) relaxin receptor antagonism; Q9HBX9; HEK293-RXFP1, relaxin-stimulated cAMP HTRF, 30 min; hits give low values; activity change, negative = inhibition, % at 57.5 µM; hit rate 0.59% among 350,000;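 active = activity change of -60% or lower, but not beyond a set lower limit; inconclusive = change between -60% and -40%, or beyond the set limit; inactive = change above -40%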; also: % is scaled to controls: 0 for no effect and ±100 for the full control effect
Target sequence (Q9HBX9 whole entry, looked up): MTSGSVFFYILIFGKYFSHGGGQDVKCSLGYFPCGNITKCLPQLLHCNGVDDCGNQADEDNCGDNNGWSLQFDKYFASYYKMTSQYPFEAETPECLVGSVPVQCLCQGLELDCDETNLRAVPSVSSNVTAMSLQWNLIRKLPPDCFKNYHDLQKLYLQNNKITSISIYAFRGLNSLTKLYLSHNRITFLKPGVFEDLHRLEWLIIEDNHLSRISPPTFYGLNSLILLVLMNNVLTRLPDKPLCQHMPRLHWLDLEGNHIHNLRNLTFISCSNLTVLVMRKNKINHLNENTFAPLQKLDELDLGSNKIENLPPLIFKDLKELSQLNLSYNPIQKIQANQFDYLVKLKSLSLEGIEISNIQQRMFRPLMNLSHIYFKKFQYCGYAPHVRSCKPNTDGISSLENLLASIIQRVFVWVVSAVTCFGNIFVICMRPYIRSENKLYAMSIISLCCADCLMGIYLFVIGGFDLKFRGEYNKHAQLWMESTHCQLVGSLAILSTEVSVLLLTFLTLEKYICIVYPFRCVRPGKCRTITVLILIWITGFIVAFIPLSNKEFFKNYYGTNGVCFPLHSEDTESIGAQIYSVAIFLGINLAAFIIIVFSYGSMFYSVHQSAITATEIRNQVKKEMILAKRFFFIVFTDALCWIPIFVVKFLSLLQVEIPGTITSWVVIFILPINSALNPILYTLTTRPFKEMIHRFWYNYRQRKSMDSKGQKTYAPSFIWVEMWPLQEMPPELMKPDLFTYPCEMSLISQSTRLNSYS
gsp ag: activates gsp, the McCune-Albright syndrome mutation; AID 624287; hit rate 0.13% among 340,000; Potency, µM (top dose mostly 76.9 µM), inactives show top-dose activation (cAMP increase), usual class: activators; gsp mutant cells, cAMP HTRF, 30 min; active = well fitted activation curve with a large enough effect; inconclusive = small, poorly fitted or top-dose-only effect, or another doubt; inactive = no such curve, though single readings can be large or run the other way; cell line not stated here;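 also: phosphodiesterase inhibitor Ro 20-1724 added with compounds to block cAMP breakdown; potency is read from the fitted curve at half-maximal effect; nearly all actives have a fitted effect of over 60% in size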
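Cells stably selected in G418 were plated at 2000/well, grown 16-24 hr, then given compounds in DMSO with the PDE inhibitor […] (300 uM solution added) for 30 min at 37C; cAMP was read by HTRF.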
gsp antag: gsp mutant antagonism | gsp-mutant cells, cAMP HTRF, 30 min | Potency, µM (highest dose often 76.9 µM), inactives show at the highest dose activity change, negative = inhibition, actives largely listed as inhibitors | hit rate 0.4% among 340,000 | AID 624288; calls by dose curve; cell line not stated here;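 also: intracellular cAMP measured with PDE inhibitor Ro 20-1724 present during compound exposure; potency is read from the fitted curve at half-maximal effect; % is scaled to controls: 0 for no effect and ±100 for the full control effect; nearly all actives have a fitted effect of over 65% in size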
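Cells in G418 medium, seeded 16-24 h, 37C; buffer exchange to DPBS + 1 mM CaCl2, 0.5 mM MgCl2, 0.05% BSA; cpds in DMSO + […] (300 uM stock), 30 min 37C; HTRF cAMP detection.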
RXFP1 ag: RXFP1 (human) receptor agonism; Potency, µM (highest dose often 57.5 µM), for inactives: top-dose activation, most hits filed as activators; hit rate 0.3% among 370,000; AID 2676; HEK293T-RXFP1 cAMP TR-FRET, 30 min; response scale: percent of porcine relaxin response, buffer zero; active = well fitted activation curve with a large enough effect; inconclusive = small, poorly fitted or top-dose-only effect; also: potency is read from the fitted curve at half-maximal effect; % is scaled to controls: 0 for no effect and ±100 for the full control effect; nearly all actives have a fitted effect of over 60% in size
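HEK293 cells stably expressing RXFP1, treated 30 min at 37C with compounds plus PDE4 inhibitor Ro 20174; cAMP measured by HTRF TR-FRET. Normalized to buffer and 29 nM porcine relaxin; EC50 by Hill fit.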
* = called active by the depositor; ! = not confirmed by another sample; [ ] = remark or other dose. Compounds with a hit are over-represented: about 0.9% of the library has one in this group of screens.

What do the screens show for `CCCCN1C(=O)c2[nH]nc(-c3ccccc3O)c2C1c1cc(Br)c(O)c(OC)c1` (centres undefined)?
RXFP1 antagonist: -88.6*; RXFP1 ag: -0.7%

What do the screens show for `COCCn1c(=S)[nH]c2cc(C(=O)N3CCN(c4ccccc4OC)CC3)ccc2c1=O`?
RXFP1 antagonist: -112.4*; gsp ag: 4.5%; gsp antag: -3.4%; RXFP1 ag: 0.1%

What do the screens show for `CN(c1ccccc1)S(=O)(=O)c1cccc(C(=O)Nc2nccs2)c1`?
RXFP1 antagonist: -6.9; gsp ag: -5.1%; gsp antag: -1.3%; RXFP1 ag: -0.8%

Results for O=C(Oc1ccc(N(C(=O)c2ccncc2)S(=O)(=O)c2ccc(Cl)cc2)cc1)c1ccncc1 ?
RXFP1 antagonist: -4.5; gsp ag: -8.5%; gsp antag: 0.1%; RXFP1 ag: -1.8%

What do the screens show for `CCc1ccc(NC(=O)CSc2nc3n[nH]c(C)c3c(=N)n2-c2ccccc2C)cc1`?
RXFP1 antagonist: -19.1; RXFP1 ag: 16.0%

What do the screens show for `O=C(CCN1C(=O)c2cccc3cccc(c23)C1=O)N1CCOCC1`?
RXFP1 antagonist: -1.6; gsp ag: 15.6%[15.4 µM]; gsp antag: -8.1%; RXFP1 ag: 10.8%

Results for CCOc1ccccc1CNC(=O)CCC(=O)N1CCSc2ccccc21 ?
RXFP1 antagonist: 16.0; RXFP1 ag: 0.2%

What do the screens show for `CCOc1ccc(CN2C(=O)c3ccccc3Sc3ccc(C(=O)N4CCN(C)CC4)cc32)cc1`?
RXFP1 ag: 0.7%

Results for Cc1cccc(N2CC(C(=O)Nc3nnc(SCCN4CCOCC4)s3)CC2=O)c1 (centres undefined) ?
RXFP1 antagonist: -15.0; gsp ag: 4.2%[15.4 µM]; gsp antag: -10.9%; RXFP1 ag: -1.6%

Results for FC(F)(F)c1cccc(Nc2nc3nonc3nc2Nc2ccc(Cl)cc2)c1 ?
RXFP1 antagonist: -82.2*; RXFP1 ag: 2.0%

How did Cc1ccc(CNC(=O)c2ccc3c(=O)n(CCCN4CCCC4=O)c(=S)[nH]c3c2)cc1 do in these assays?
RXFP1 antagonist: -0.5; gsp ag: inconclusive; gsp antag: 1.7%; RXFP1 ag: 1.7%

Results for Cc1nc2c(C(=O)NCc3ccccc3)c[nH]n2c(=O)c1Cc1ccccc1Cl ?
RXFP1 antagonist: -60.4*; RXFP1 ag: 0.9%

What do the screens show for `Cc1ccc(-n2c(=S)[nH]c3sc4c(c3c2=O)CCC4)cc1`?
RXFP1 antagonist: -0.6; gsp ag: 54.7%[15.4 µM]; gsp antag: 12.3%; RXFP1 ag: 12.6µM*

Results for CC(C(=O)NCc1ccccc1)N1Cc2ccccc2C1=O (centres undefined) ?
RXFP1 antagonist: -6.0; RXFP1 ag: 1.6%

What do the screens show for `CCCCCn1cc2c(c1-c1ccccc1Br)c(=O)n(C)c(=O)n2C`?
RXFP1 ag: 1.2%

What do the screens show for `O=C(CN1C(=O)c2cccc3cccc(c23)C1=O)NCCN1CCOCC1`?
RXFP1 antagonist: 2.8; gsp ag: inconclusive; gsp antag: 13.2%; RXFP1 ag: 14.1µM*

What do the screens show for `CO[C@@H]1[C@@H](OC2OC(C)C(OC3CC(C)(O)C(O)C(C)O3)C(N(C)C)C2O)[C@@H](CC=O)C[C@@H](C)[C@@H](OC2CCC(N(C)C)C(C)O2)/C=C/C=C/C[C@@H](C)OC(=O)C[C@H]1OC(C)=O` (some centres undefined)?
RXFP1 antagonist: -8.9

What do the screens show for `Cc1cc(OC(C)C(=O)N2CCC(c3nc4ccccc4o3)CC2)ccc1Cl` (centres undefined)?
RXFP1 antagonist: -61.6*; RXFP1 ag: -0.9%

How did Oc1ccc(-c2csc(Nc3ccccn3)n2)cc1O do in these assays?
RXFP1 antagonist: -63.1*; gsp ag: -4.8%; gsp antag: -5.3%; RXFP1 ag: -2.0%

Results for COc1ccc(NC(=O)c2nn(C)c3c2CS(=O)(=O)c2ccccc2-3)cc1Cl ?
RXFP1 antagonist: 5.5; RXFP1 ag: -3.2%

What do the screens show for `Cc1[nH]c(N=Nc2ccccc2)nc1N=Nc1ccccc1`?
RXFP1 antagonist: -93.7*; gsp ag: 3.0%[15.4 µM]; gsp antag: -17.6%; RXFP1 ag: 0.2%

How did O=S(=O)(c1cccc(-c2cn3cccnc3n2)c1)N1CCOCC1 do in these assays?
RXFP1 antagonist: -10.6; gsp ag: 17.8µM*; gsp antag: 36.6%; RXFP1 ag: inconclusive

Results for CCCCn1c(N2CCC(Cc3ccccc3)CC2)nc2c1c(=O)[nH]c(=O)n2C ?
RXFP1 antagonist: -90.2*; gsp ag: 14.9%; gsp antag: 8.9%; RXFP1 ag: 0.9%

Results for O=C(CCN1C(=O)/C(=C/c2ccccc2F)SC1=S)Nc1cccnc1 ?
RXFP1 antagonist: -8.1; gsp ag: -2.0%; gsp antag: inconclusive; RXFP1 ag: 1.8%

Results for c1ccc2[nH]c(CSc3ncnc4c3oc3ccccc34)nc2c1 ?
RXFP1 antagonist: -14.4; gsp ag: 31.4%; gsp antag: 33.5%; RXFP1 ag: 25.1µM*

What do the screens show for `CCN(CC)C(=O)c1ccc2c(=O)n(CCOC)c(=S)[nH]c2c1`?
RXFP1 antagonist: 6.9; gsp ag: 15.2%; gsp antag: -2.8%; RXFP1 ag: -2.3%

Results for Cn1sc(NC(=O)c2ccccc2Cl)nc1=O ?
RXFP1 antagonist: -5.0; gsp ag: -33.4%; gsp antag: inconclusive; RXFP1 ag: -2.7%

What do the screens show for `O=[n+]1c2c(n([O-])c3cc(F)c(N4CCCC4)cc31)CCCC2`?
RXFP1 antagonist: 4.5; gsp ag: 24.0%; gsp antag: 1.7%; RXFP1 ag: 2.0%

What do the screens show for `CNC(=O)c1cc2ncc(C(F)(F)F)cc2s1`?
RXFP1 antagonist: -82.4*; gsp ag: inconclusive; gsp antag: 0.0%; RXFP1 ag: 4.7%

Results for COC(=O)CSc1nc2c(cnn2-c2ccc(Cl)cc2)c(=O)[nH]1 ?
RXFP1 antagonist: 3.0; gsp ag: 13.6%; gsp antag: -3.3%; RXFP1 ag: 0.7%

How did Cc1nc2c(C(=O)NC(C)c3ccccc3)cnn2c(C)c1Cc1ccccc1 (centres undefined) do in these assays?
RXFP1 antagonist: -85.4*; RXFP1 ag: -1.8%

How did Nc1ncccc1C(=O)OCC(=O)N1CCN(S(=O)(=O)c2ccc(Cl)cc2)CC1 do in these assays?
RXFP1 antagonist: 0.5; gsp ag: 2.2%; gsp antag: -8.2%; RXFP1 ag: 1.4%

What do the screens show for `CCc1cc2c(=O)nc3n(c2s1)Cc1ccccc1/C3=C(/O)c1cccc([N+](=O)[O-])c1`?
RXFP1 antagonist: 17.0; gsp ag: 3.16µM*; gsp antag: 10.6%; RXFP1 ag: inconclusive

How did COCC1CCN(C(=O)c2cc(COc3cccc4cnccc34)on2)CC1 do in these assays?
RXFP1 antagonist: 4.8; gsp ag: 35.6%; gsp antag: -22.2%; RXFP1 ag: 0.4%

What do the screens show for `CCOc1cccc(CNc2ccc(O)cc2)c1OCc1ccccc1Cl`?
RXFP1 antagonist: -88.9*!; gsp ag: -13.9%; gsp antag: -17.7%; RXFP1 ag: -3.2%

What do the screens show for `O=[n+]1c2c(n([O-])c3cc(F)c(N4CCCC4)cc31)CCC2`?
RXFP1 antagonist: -2.9; gsp ag: 21.2%; gsp antag: 39.8µM*
